# An excerpt weighted towards active compounds, which were near 7.9% of everything screened.
# LASV entry inh: blocks Lassa virus binding to or entry into cells | Lassa virus pseudotype entry inhibition, cell reporter | Potency, µM (top dose mostly 37.9 µM), hits mostly inhibitors | 1.2% of 300,000 active | AID 540256; calls by dose curve; tested in HEK293 cells; note: nearly all actives have a fitted effect of over 50% in size
# HCV inh: blocks hepatitis C virus | Huh7.5.1 HCVcc-Cre infection, luciferase reporter, 44 h | Potency, µM (titrated, usually from 41.8 µM), actives largely listed as inhibitors | 3.4% of 340,000 active | AID 651820; active = well fitted inhibition curve with a large enough effect; inconclusive = small, poorly fitted or top-dose-only effect, or another doubt; inactive = no such curve, though single readings can be large or run the other way
#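 HCVcc-Cre virus at an moi near 0.5 was added right after compound to cells cultured 4 h from seeding (1,000 cells/well). Luciferase activity was determined 44 h later, 15 min after substrate addition at RT.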
# HCMV antiviral: blocks human cytomegalovirus replication; HFF cells, HCMV-luciferase reporter, 72 h; stronger effect = lower value; activity change, negative = inhibition, % at 57.5 µM; 4.5% of 410,000 active; in the data active = activity change below about -60%; inconclusive = no clear call, values can overlap the other calls; inactive = above about -39%
#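 Two compound doses tested in HFFs infected with HCMV-luciferase, MOI 1 PFU/cell, 72 h at 37C. Lysate luminescence read with OneGlo; data normalized against buffer-only and 10uM Salinomycin inhibitor controls.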
# MARV entry inh: blocks Marburg virus binding to or entry into cells. Marburg virus pseudotyped entry inhibition, cell reporter. Potency, µM (highest dose often 37.8 µM), usual class: inhibitors. 1.8% of 300,000 active; calls by dose curve; tested in HEK293 cells
# FMDV inh: blocks foot and mouth disease virus; 1.2% of 410,000 active; FMDV antiviral cell-based qHTS; AID 1159524; Potency, µM (titrated, usually from 57.9 µM), usual class: inhibitors; calls by dose curve; tested in HEK293T cells; note: read-out not given here; nearly all actives have a fitted effect of over 45% in size
# A number is an active result; - = inactive; ? = inconclusive; . = not tested or not shown; + = active, no number; [ ] = dose if it differs, or a comment.
SMILES,LASV entry inh,HCV inh,HCMV antiviral,MARV entry inh,FMDV inh
CN1CCN(c2nc(-c3ccccc3)cc(C(F)(F)F)n2)CC1,-,?,-,?,-
Cc1ccc(C(=O)NNC(=O)c2ccccc2O)cc1S(=O)(=O)N1CCCCC1,-,13µM,-,-,-
O=C(O)CCSc1nc2ccccc2s1,-,-,-82,-,40µM
COC[C@@H](O)[C@@H](OC)[C@H](OC)[C@H](Cc1c(OC)cc(OC)cc1OC)OC,.,.,.,-,.
CCOC(=O)c1ccc2[nH]c3c(c2c1)CCCC3O (centres undefined),-,10µM,-,-,-
CCc1ccc(-n2cc(-c3ccc(F)cc3)[n+]3c2SCCC3)cc1,?,?,-87.3,?,-
O=C1CCCC2=C1C(c1ccc(Cl)cc1)C1C(=O)c3ccccc3C1=N2 (centres undefined),-,?,-70.4,?,?
CC(=O)Nc1cn(-c2ccccc2)nc1-c1ccccc1,-,-,-,?,-
C=CCn1c(=S)[nH]c2ccc(Br)cc2c1=O,-,-,-60.7,-,-
Cc1ccc(-c2nc(SCC(=O)Nc3cc(S(=O)(=O)N4CCCCC4)ccc3Cl)n[nH]2)cc1,?,?,-,16.4µM,-
COc1ccc2[nH]c3c(c2c1)CCN1C(=O)C(CC(=O)NC/C=C(\C)CCC=C(C)C)C[C@H](C(=O)N2CCOCC2)[C@@]31CCC1CCCC1 (some centres undefined),.,2.5µM,-,-,-
CN(C)c1ccc(-c2nc3ccccc3c(=O)[nH]2)cc1,.,-,-,.,-
O=C(Cc1cccc(F)c1)Nc1ccc2c(c1)CCC2,-,-,-98,-,-
Cc1ccc(-c2nnc(N3CCN(C(=O)COc4cccc(C)c4)CC3)c3ccccc23)cc1,?,?,-,?,25.1µM
COc1ccc(C(=O)OC2=C(C(=O)c3ccccc3)N(C)S(=O)(=O)c3ccccc32)cc1OC,-,.,-,-,-
O=C(O)c1ccccc1Nc1ccccc1,-,5.01µM,-,?,-
CCn1ccnc1CN(C)Cc1cn(-c2cccc(C)c2)nc1-c1cccc(F)c1,.,3.5µM,-,.,-
CCn1c(SCC(=O)Nc2nc3ccccc3s2)nc2c(c1=O)SC(C)C2 (centres undefined),-,?,-,?,32µM
Cc1cccc2cc(C#N)c(SCC(=O)NCc3cccs3)nc12,-,-,-,-,-
CCSc1nc(N2CCOCC2)c2c(c1C#N)CCCC2,-,-,-,-,?
O=C(COc1nncc2ccccc12)Nc1ccc(F)c(F)c1,?,-,-101,-,-
Cc1ccc2nc(NC(=O)c3ccc(-c4nc5ccccc5s4)s3)sc2c1,-,-,-,-,-
COc1ccc(CNC(=O)CN(C)S(=O)(=O)c2ccc(Br)s2)cc1,-,-,-,-,-
COc1cccc(C(=O)Nc2ccc(N3CCN(C(=O)c4cccs4)CC3)cc2)c1,?,?,-,?,31.6µM
Cc1cc(C)c(/C=N/n2c(C)cc(C)c(C#N)c2=O)c(C)c1,-,-,-,?,-
SMILES,LASV entry inh,HCV inh,HCMV antiviral,MARV entry inh,FMDV inh
C[N+]1=C(/C=N/O)CCCC1,.,.,.,-,.
Clc1ccc(SCNc2ccccc2Cl)cc1,.,-,-,.,-
CCOC(=O)[C@]12CCCC=C1N(Cc1ccccc1)C(=O)[C@H](CC(=O)NCc1ccccc1)C2,.,.,?,.,-
Cc1cc(C(=O)NC2CCCc3c2cnn3-c2ccccc2F)nc(C)n1 (centres undefined),?,.,-,?,-
O=C(NCCS(=O)(=O)NCc1ccccc1)c1ccc2c(c1)OCO2,-,-,-,-,-
OC[C@@H]1CN(Cc2ccc(-c3ccccc3)cc2)C[C@H](n2cnc3c(Nc4ccccc4)ncnc32)O1,.,.,-65,.,32µM
O=C(Nc1ccc2oc(=O)ccc2c1)c1ccc(-c2cccc([N+](=O)[O-])c2)o1,?,8.9µM,-,?,32µM
O=C(Nc1cn(-c2ccccc2)nc1-c1ccc(F)cc1)c1ccccc1,-,-,-61,-,-
Cc1cc2c(c(-c3nc4ccccc4s3)c1)OC(CNC(=O)c1occc1C)C2 (centres undefined),.,.,.,.,-
OCCCn1c(C2CCCN2c2nc(-c3ccc(Cl)cc3)cs2)nc2cc(Cl)c(Cl)cc21 (centres undefined),.,?,-,.,-
CCCCCn1c(=O)[nH]c2cc(C(=O)N3CCN(c4ccc(C(C)=O)cc4)CC3)ccc2c1=O,-,7.9µM,-74,?,?
COc1ccc(CC(=O)Nc2ccncc2Cl)cc1,.,6.3µM,-92,.,?
CN1CCN(c2sc(S(C)(=O)=O)nc2S(=O)(=O)c2ccc(Cl)cc2)CC1,.,-,-80.0,.,-
O=C(O)CC(c1cccc(Cl)c1)n1cccc1 (centres undefined),-,11µM,-,-,-
COc1ccc(C(CNC(=O)CN(C)S(=O)(=O)c2ccc(C)cc2)N2CCCC2)cc1 (centres undefined),-,-,-,?,-
COC(=O)c1cnn(-c2ccc(F)cc2F)c1/C=N/NC(N)=S,.,10µM,-,.,?
COc1ccccc1C(=O)N1[C@@H](C(C)C)COc2cc(Br)ccc2S1(=O)=O,.,?,-,?,-
CCOc1nc(-c2ccncc2)nc2ccccc12,-,?,-,?,-
Cc1ccc(NC(=O)Nc2cccc([N+](=O)[O-])c2)nc1,-,-,-,-,-
CCOC(=O)CN(C)C(=O)C1CCCN1C(=O)OC(C)(C)C (centres undefined),.,-[8.37 µM],-,.,-
CCOC(=O)C1(Cc2ccccc2Cl)CCN(C(=O)CN2CCOC2=O)CC1,?,-,-,?,-
Cc1c(-c2ccccc2)nc2ccccc2c1C(=O)Oc1ccc([N+](=O)[O-])cc1,?,?,-76,?,?
CCOC(=O)c1cnc2ccc(C)cc2c1Nc1ccc(N2CCOCC2)cc1,?,?,-,?,-
COc1cccc(CN(C(=O)COc2ccc(Cl)cc2)C2CCS(=O)(=O)C2)c1 (centres undefined),-,-,-,?,-
COc1nc(NC(=O)c2ccc(F)cc2)nc(OC)c1-c1ccccc1,.,?,-64,?,-
SMILES,LASV entry inh,HCV inh,HCMV antiviral,MARV entry inh,FMDV inh
CCCCOc1ccc(N(CC(=O)NCC2CCCO2)C(=O)CCC(=O)Nc2nccs2)cc1 (centres undefined),-,-,-,-,-
CC(C)c1cccc(-c2nc3c(Nc4ccccc4)nccc3[nH]2)c1,.,.,-,.,.
COc1cccc(/C(C)=N/NC(=O)Cc2c(C)[nH][nH]c2=O)c1,.,-,-,.,-
COCC(C)n1c(C)cc(C(=O)COc2ccc(N(C)S(=O)(=O)c3ccc(NC(C)=O)cc3)cc2)c1C (centres undefined),?,?,-,?,-
COc1ccc(-c2csc(NC(=O)CN3C(=O)C4CC=CCC4C3=O)n2)cc1OC (centres undefined),.,?,-110.8,.,?
CN1CCN(CC(O)COc2ccccc2)CC1 (centres undefined),.,-,-,.,-
